Compound activity as filed in PubChem BioAssay.
A selection: hits, their analogues and other compounds. The true share with any hit is near 2.7%.
GLP-1R agonist: agonists of human GLP-1 receptor; HEK293 GLP-1R CRE-luciferase, luminescence, 4-6 h; cells express a hypersensitive GLP-1R form; Potency, µM (series often up to 45.6 µM), without a hit: at the top dose activation, most hits filed as activators; 0.007% of 380,000 active; AID 624172; note: % of control where 0% means no effect
Target sequence (P43220 whole entry, looked up): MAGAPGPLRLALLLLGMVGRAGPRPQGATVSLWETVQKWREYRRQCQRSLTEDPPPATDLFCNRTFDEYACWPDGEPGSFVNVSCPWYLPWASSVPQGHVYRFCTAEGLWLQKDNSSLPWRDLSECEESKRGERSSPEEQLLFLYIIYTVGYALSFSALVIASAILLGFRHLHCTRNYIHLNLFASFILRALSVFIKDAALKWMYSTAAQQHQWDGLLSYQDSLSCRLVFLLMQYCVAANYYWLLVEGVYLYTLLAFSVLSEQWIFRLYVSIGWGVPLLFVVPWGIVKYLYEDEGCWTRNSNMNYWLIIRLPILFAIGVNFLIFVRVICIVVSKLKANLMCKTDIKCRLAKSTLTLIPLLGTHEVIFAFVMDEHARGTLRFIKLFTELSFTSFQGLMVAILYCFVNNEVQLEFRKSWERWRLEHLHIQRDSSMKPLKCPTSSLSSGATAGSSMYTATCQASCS
GLP1R cytotox: cytotoxicity counter-screen for GLP-1 receptor inverse agonists; 0.13% of 410,000 active; HEK293 cAMP-luciferase reporter cells, luminescence, 24 h; Potency, µM (titrated, usually from 38.3 µM), inactives show at the top dose activity change, negative = inhibition, hits mostly inhibitors; AID 624418;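 note: loss of luciferase light is scored as toxicity; % is set by controls: 0 for no effect and ±100 for the full control effect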
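Cells in DMEM/10% Nu serum/1% pen-strep, 1536-well format. Pre-incubated 12 h, dosed with 23 nL compound, incubated a further 24 h. Luciferase detection, 12 min at room temp, luminescence.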
BRCA1 expr up: BRCA1 expression activation; MCF7-BRCA1-FFLuc reporter, luminescence, 48 h; response scale: scaled: vehicle 0%, 10 µM genistein 100%; Potency, µM (top dose mostly 46.1 µM), inactives show top-dose activation, actives largely listed as activators; 1.1% of 380,000 active; note: nearly all actives have a fitted effect of over 80% in size
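Cells: MCF7-BRCA1-FFLuc, 2000/well. Exposure: 48 h, 37 °C, 5% CO2. Read: luminescence, 15 min post-substrate. Controls: genistein 10 microM (maximal activation), DMSO (neutral).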
GLP-1R inv ag: inverse agonists of human GLP-1 receptor; P43220; Potency, µM (highest dose often 38.3 µM), without a hit: top-dose activity change, negative = inhibition, hits mostly inhibitors; 1.6% of 410,000 active; AID 624417; HEK293 GLP-1R CRE-luciferase, luminescence, 24 h; GLP-1R form is constitutively active; note: % is set by controls: 0 for no effect and ±100 for the full control effect; nearly all actives have a fitted effect of over 55% in size
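HEK293 cells stably co-expressing constitutively active GLP-1R and a cAMP-responsive luciferase reporter were seeded in DMEM with 10% Nu serum, given compounds after 12 h, and incubated 24 h at 37 deg C. Luminescence was then read.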
Integrin act MD: activators of alpha7 integrin expression for muscular dystrophy; Potency, µM (doses to about 38.3 µM), for the others: at the top dose activation, hits mostly activators; 0.064% of 350,000 active; alpha7betagal myoblasts, beta-gal FDG fluorescence, 48 h;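 note: 100% = response of the positive control SU9516; nearly all actives have a fitted effect of over 60% in size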
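Alpha7betagal+/- myoblasts (passage 13) were plated 16-24 hr, then exposed to compounds (1:260 dilution of DMSO stock) for 48 hours at 37C. After MPER lysis, β-galactosidase reporter activity was read as FDG fluorescence (ex 480/em 540) after 30 minutes.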
* = called active by the depositor; ? = inconclusive; / = no result shown; [ ] = dose if it differs, or a comment. Calls come from the whole dose curve; as a rule, active = well fitted curve in the direction sought with a large enough effect; inconclusive = small, poorly fitted or top-dose-only effect, or another doubt; inactive = no such curve, though single readings can be large; an effect the other way counts as inactive or inconclusive. Potency is the fitted concentration of half-maximal effect.

SMILES | GLP-1R agonist | GLP1R cytotox | BRCA1 expr up | GLP-1R inv ag | Integrin act MD
CC(CCc1ccccc1)NC(=O)Cn1c(=O)nc(-c2ccccc2F)c2cc(Cl)ccc21 (stereo not given) | / | 0% | / | -14% | /
CC(C)C[C@@H](NC(=O)[C@@H](COC(C)(C)C)NC(=O)[C@H](Cc1ccc(O)cc1)NC(=O)[C@@H](CO)NC(=O)[C@@H](Cc1c[nH]c2ccccc12)NC(=O)[C@@H](Cc1cnc[nH]1)NC(=O)[C@@H]1CCC(=O)N1)C(=O)N[C@H](CCCN=C(N)N)C(=O)N1CCC[C@H]1C(=O)NNC(N)=O | -1% | / | / | / | /
Cc1ccc(S(=O)(=O)c2nc(-c3cccs3)oc2SC(C)C)cc1 | / | -16% | / | ? | /
O=C(COC(=O)c1cccc(NC(=O)c2ccc(Br)cc2)c1)c1ccc(Cl)cc1 | / | -1% | / | -22% | /
Cc1noc(C)c1COC(=O)c1ccccc1Sc1ccccc1C#N | 10% | -16% | -55% | 8.9µM* | -21%
CC(C)(C)c1cc(C(=O)NN)n(Cc2ccc(F)cc2)n1 | 3% | 4% | -27% | ? | -20%
COc1ccc(CCNC[C@H](O)COc2cccc(C)c2)cc1OC | 3% | / | / | / | /
CCN(CCn1cccn1)C(=O)c1cc(COc2cc(C)ccc2C)on1 | 1% | -5% | 13µM* | ? | 21%
O=C1S/C(=C\C=C\c2ccco2)C(=O)N1c1ccccc1 | 0% | 0% | 3.5µM* | 62% | -2%
Cc1ccc(NC(=O)c2ccc(OC(=O)COc3cccc(Cl)c3)cc2)cc1 | -21% | 7% | 3.5µM* | 11% | 11%
CN(C)c1ccc(N=Cc2cccc3ccccc23)cc1 | / | / | 14% | / | /
Cn1cnnc1SCC(=O)Nc1ccc2nc(SCc3ccccc3F)sc2c1 | 0% | -16% | 4µM* | 0% | -18%
CCCCS(=O)(=O)N[C@@H](Cc1ccc(OCCCCC2CCNCC2)cc1)C(=O)O | 4% | / | / | / | /
COc1cc2c(c(OC)c1OC)-c1c(cc3c(c1OC)OCO3)C[C@@H](C)[C@](C)(O)C2 | 4% | / | / | / | /
O=C(c1ccc(Cl)c(Cl)c1)N1CCN(c2ccccn2)CC1 | -2% | 12% | -16% | 0% | 1%
CN(c1cccc(NC(=O)CN(c2ccc(C34CC5CC(CC(C5)C3)C4)cc2)S(C)(=O)=O)c1)S(C)(=O)=O | 5% | 10µM* | -93% | 3.2µM* | -62%
O=C(Nc1cccc2c1CCCC2)c1cc([N+](=O)[O-])ccc1Cl | -7% | ? | -66% | 3.2µM* | -27%
COc1ccc(N(CC(=O)N2CCN(c3ccc(F)cc3)CC2)S(=O)(=O)c2c(C)nn(C)c2C)cc1 | 0% | -10% | -17% | 9% | /
C=C1NN(Cc2ccccc2)C(=O)N1c1ccc(OC)cc1 | / | / | 13% | / | /
CC(=O)N(C)c1ccc(NC(=O)c2ccco2)cc1 | -6% | -7% | 6.3µM* | 11% | -16%
Cc1oc(-c2ccccc2)cc1C(=O)Nc1cccc2ccccc12 | -11% | -18% | -30% | 10µM* | -2%
CCCN1CCN(c2ncnc3sc(C(=O)Nc4ccc(N(CC)CC)cc4C)c(C)c23)CC1 | / | -19% | -8% | ? | /
Cc1cccc(N2CCN(c3cc(C)nc4c(-c5ccc(Cl)cc5)c(C)nn34)CC2C)c1 (stereo not given) | / | 0% | / | -1% | /
O=C(Nc1ccc(NC(=O)C2CC2)cc1)c1ccco1 | 1% | 12% | 3.2µM* | 5% | 10%
CC(C)(C)OC(=O)N1CCC(c2cc(-c3cccs3)n[nH]2)CC1 | 21% | -4% | 0% | 10µM* | 42%
SMILES | GLP-1R agonist | GLP1R cytotox | BRCA1 expr up | GLP-1R inv ag | Integrin act MD
CCOC(=O)[C@H](CCc1ccccc1)NC(C)C(=O)N1CC2(CC1C(=O)O)SCCS2 (stereo not given in full) | -4% | / | / | / | /
COC(=O)c1sccc1NC(=O)Nc1cccc(OC)c1 | 10% | -3% | 6% | 16% | -8%
CCn1c(=O)c(C(=O)CN(C)Cc2cccc(OC)c2OC)c(N)n(Cc2ccccc2)c1=O | -18% | -19% | -30% | ? | 3%
CC(=O)c1cccc(NC(=O)Cc2noc3ccccc23)c1 | / | -4% | / | 13% | /
O=C(NCCn1cc(SCc2ccc(F)cc2)c2ccccc21)c1ccccc1F | 0% | -11% | -28% | 7.9µM* | -42%
COc1ccccc1CNC(=O)Cc1ccccc1 | -6% | 16% | 11µM* | 1% | -16%
COc1ccc(C(=O)Cn2c(=N)n(C)c3ccccc32)cc1 | 18% | 3% | 3% | -17% | 9%
O=C(Nc1ccccc1Cl)c1ccn[nH]1 | 4% | -4% | 13µM* | 62% | 42%
Cc1ccc(Cl)cc1N1CCN(C(=O)CSc2nnc3n2C(C)(C)Cc2ccccc2-3)CC1 | -18% | -25% | -83% | 4µM* | -30%
COc1ccc2nc(Cl)c(/C=N/Nc3ccccn3)cc2c1 | 7% | 8% | 3.2µM* | 3% | 13%
Cc1ccc(Cc2nc3ccccc3nc2SCC(=O)N2CCN(c3ccccc3)CC2)cc1 | / | 12% | / | 3% | /
CCc1nn2c(-c3ccccc3OC)ccnc2c1-c1ccccc1 | 0% | 2% | 0% | 10µM* | /
COc1ccc(C(=O)N/N=C/c2sc3ccccc3c2O)cc1 | -1% | ? | -76% | 1.6µM* | -58%
CCN1CCN(c2ccc(S(=O)(=O)N3CCCCC3)cc2NC(=O)/C=C/c2ccc([N+](=O)[O-])cc2)CC1 | 35% | ? | -34% | ? | -67%
COC(=O)Cc1ccc2sc(-c3ccccc3)nc2c1 | -15% | 12% | 7.1µM* | -18% | 5%
O=C(c1ccc(S(=O)(=O)Cc2cc(F)ccc2F)c([N+](=O)[O-])c1)N1CCCCC1 | -32% | ? | -59% | ? | -52%
Cc1ccc(Cn2c(C(=O)O)c(CNCc3cccs3)c3ccc(C)cc32)cc1 | -4% | -14% | -31% | -7% | /
Cc1cc(C)nc(CCNC(=O)c2cc(COc3c(F)cccc3F)on2)n1 | 4% | 7% | -1% | 2% | -39%
COc1ccc(C(NC(C)=O)c2ccc3cccnc3c2O)c(OC)c1 (stereo not given) | 0% | ? | -86% | 3.5µM* | -27%
Cc1cc(O)cc(O)c1-c1onc(C(F)(F)F)c1-c1cscn1 | -14% | -20% | -26% | 7.9µM* | -21%
O=C(Cc1ccc(OCc2ccccc2)cc1)NO | / | / | 59% | / | /
CN(C(=O)c1ccc(-c2ccccc2)cc1)C1CCCCC1 | 19% | 1% | 2.8µM* | 10µM* | 8%
O=C(OCC(=O)N(Cc1ccccc1)Cc1ccccc1)c1ccccc1NCCO | 18% | 4% | 41% | 5.6µM* | 25%
O=[N+]([O-])c1cc(S(=O)(=O)Nc2ccc(Cl)cc2)ccc1N/N=C/c1ccncc1 | 11% | -5% | -37% | -13% | ?
C(=N\Nc1nc2ccccc2[nH]1)/c1ccc2c(c1)OCO2 | 13% | ? | 13µM* | ? | 17%
COc1ccccc1N1CCN(S(=O)(=O)c2ccc3c(c2)CCCN3C(C)=O)CC1 | / | 21% | / | 9% | /
Cc1nn(C(=O)c2c(F)cccc2F)c(C)c1S(=O)(=O)N1CCCCCC1 | -2% | 6% | 11% | 4% | /
